PubChem BioAssay (NCATS)
Records with an inconclusive call do not appear. Activity calls are given as the source filed them. Unless noted, the call rests on the fitted dose curve; in most records, active means well fitted curve in the direction sought with a large enough effect; inconclusive means small, poorly fitted or top-dose-only effect, or another doubt; inactive means no such curve, though single readings can be large; an effect the other way counts as inactive or inconclusive.

What was measured:
[1] = AP1 Signaling Pathway (AID 357; active means well fitted curve in either direction with a large enough effect, not every such curve was filed as active;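 further: ME-180 reporter cells stimulated with EGF at its EC50 level; on the % scale 0 is the no-effect control and ±100 the full control effect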); settings: ME-180 AP-1-bla reporter, EGF-induced, beta-lactamase ratio, 5 h; at 7.69 µM (top of the series) unless noted
How it was run: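 First, ME-180 AP-1-bla cells were cultured overnight at 37 °C in low-serum Opti-MEM. Next, titrated compounds with EC50 EGF were incubated 5 hours. Finally, CCF4 was added for 2.5 hours and the 460/530 nm ratio recorded.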

[2] = target: Cytochrome P450 1A2 (Homo sapiens) (UniProt P05177); test: p450-cyp1a2 (AID 410; calls by dose curve; further: potency means the concentration at half of the fitted maximal effect)
Chain of Cytochrome P450 1A2 (Homo sapiens) (P05177 whole entry, looked up): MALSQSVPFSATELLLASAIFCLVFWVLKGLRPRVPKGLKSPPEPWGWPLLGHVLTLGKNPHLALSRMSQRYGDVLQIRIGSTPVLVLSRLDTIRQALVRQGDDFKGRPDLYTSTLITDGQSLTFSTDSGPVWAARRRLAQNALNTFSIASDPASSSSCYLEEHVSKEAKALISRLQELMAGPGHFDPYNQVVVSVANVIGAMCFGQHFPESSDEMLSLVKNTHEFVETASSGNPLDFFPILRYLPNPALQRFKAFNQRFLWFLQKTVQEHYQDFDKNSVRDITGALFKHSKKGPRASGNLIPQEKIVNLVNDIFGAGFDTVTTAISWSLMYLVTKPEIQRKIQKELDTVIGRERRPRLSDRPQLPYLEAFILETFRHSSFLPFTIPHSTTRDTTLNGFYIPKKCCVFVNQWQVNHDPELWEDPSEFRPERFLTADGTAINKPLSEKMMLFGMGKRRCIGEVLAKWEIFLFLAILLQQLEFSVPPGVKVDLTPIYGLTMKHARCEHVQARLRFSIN
How it was run: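 Luminescent readout of luciferin formed from Luciferin-ME by human CYP1A2; data normalized against complete inhibition by 57 uM furafylline. Enzyme 20nM, substrate 100uM at Km, 100mM KPO4 buffer, 60 min reaction at room temperature.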

[3] = Stat Signaling Pathway (AID 446; active means well fitted curve in either direction with a large enough effect, not every such curve was filed as active;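 further: ME-180 cervical cancer cells given 40 pM IL-6 alongside compound; SIE-controlled beta-lactamase reporter measured as 460/530 nm FRET emission ratio; on the % scale 0 is the no-effect control and ±100 the full control effect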)
How it was run: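 Screening format detects activators and inhibitors alike: ME-180 SIE-bla cells stimulated at 40 pM IL-6 for 5 hrs with compound, then dual-emission beta-lactamase read at 405 nm excitation.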

[4] = target: Glucocorticoid receptor (Homo sapiens) (UniProt P04150); test: GR-GFP Redistribution (AID 450;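 active means compounds whose dose series gives a full or clear partial fitted curve of increased nuclear translocation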; further: potency means the concentration at half of the fitted maximal effect); settings: U2OS GR-GFP nuclear translocation, laser cytometry, 2 h
Chain of Glucocorticoid receptor (Homo sapiens) (P04150 whole entry, looked up, the tested form may be a part): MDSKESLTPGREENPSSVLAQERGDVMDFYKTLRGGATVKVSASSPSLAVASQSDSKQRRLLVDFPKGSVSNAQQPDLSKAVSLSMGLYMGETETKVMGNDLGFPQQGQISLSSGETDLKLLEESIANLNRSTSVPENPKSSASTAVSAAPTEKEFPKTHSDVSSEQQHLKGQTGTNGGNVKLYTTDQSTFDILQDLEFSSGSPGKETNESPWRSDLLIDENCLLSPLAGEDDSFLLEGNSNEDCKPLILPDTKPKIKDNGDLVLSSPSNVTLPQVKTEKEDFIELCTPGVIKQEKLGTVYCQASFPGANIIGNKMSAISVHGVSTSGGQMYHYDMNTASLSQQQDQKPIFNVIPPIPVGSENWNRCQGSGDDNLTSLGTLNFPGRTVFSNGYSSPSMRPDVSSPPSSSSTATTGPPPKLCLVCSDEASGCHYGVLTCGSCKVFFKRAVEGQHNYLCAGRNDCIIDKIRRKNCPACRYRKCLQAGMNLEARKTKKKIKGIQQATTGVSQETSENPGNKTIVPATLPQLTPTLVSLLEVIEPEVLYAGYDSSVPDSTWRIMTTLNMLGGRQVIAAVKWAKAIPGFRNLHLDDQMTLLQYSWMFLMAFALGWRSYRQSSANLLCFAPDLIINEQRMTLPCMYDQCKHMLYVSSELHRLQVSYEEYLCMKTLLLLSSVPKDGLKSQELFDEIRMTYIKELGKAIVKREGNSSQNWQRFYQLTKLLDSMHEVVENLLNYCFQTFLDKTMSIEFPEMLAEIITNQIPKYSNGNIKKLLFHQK

[5] = target: Glucocorticoid receptor (Homo sapiens) (UniProt P04150); test: GR-EFC Redistribution (AID 451; calls by dose curve; further: potency means the concentration at half of the fitted maximal effect); settings: CHO-K1 GR-EFC translocation, beta-gal luminescence, 2 h
How it was run: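 Translocation of GR-ED fusion to nuclear EA restores b-gal, read by luminescence after 1 h room-temperature detection. Engineered CHO-K1 biosensor cells, 1,000/well, exposed 2 h at 37 C to titrations up to 46 uM final.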

[6] = target: Mitogen-activated protein kinase 10 (Mus musculus) (UniProt Q61831); test: JNK3 AlphaScreen Assay (AID 530; active means well fitted curve in either direction with a large enough effect, not every such curve was filed as active;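 further: kinase came from lysate of stimulated human HepG2 cells; signal reports phosphorylation of biotinylated GST-cJun 1-79 at Ser73 with 10 µM ATP; on the % scale 0 is the no-effect control and ±100 the full control effect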)
How it was run: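 Compound titrations were preincubated 15 minutes at room temperature with substrate, antibody and pre-activated JNK3-containing HepG2 lysate. Reactions were started with 10 uM ATP and stopped with EDTA-containing bead buffer for AlphaScreen detection.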

[7] = target: 3',5'-cyclic-AMP phosphodiesterase 4B (Homo sapiens) (UniProt Q07343); test: qHTS Assay for Inhibitors of PDE-IV (AID 607; active means well fitted activation curve with a large enough effect in the main read-out, with a control signal flat, not every such curve was filed as active; further: % of control where 0% means no effect)
Chain of 3',5'-cyclic-AMP phosphodiesterase 4B (Homo sapiens) (Q07343 whole entry, looked up): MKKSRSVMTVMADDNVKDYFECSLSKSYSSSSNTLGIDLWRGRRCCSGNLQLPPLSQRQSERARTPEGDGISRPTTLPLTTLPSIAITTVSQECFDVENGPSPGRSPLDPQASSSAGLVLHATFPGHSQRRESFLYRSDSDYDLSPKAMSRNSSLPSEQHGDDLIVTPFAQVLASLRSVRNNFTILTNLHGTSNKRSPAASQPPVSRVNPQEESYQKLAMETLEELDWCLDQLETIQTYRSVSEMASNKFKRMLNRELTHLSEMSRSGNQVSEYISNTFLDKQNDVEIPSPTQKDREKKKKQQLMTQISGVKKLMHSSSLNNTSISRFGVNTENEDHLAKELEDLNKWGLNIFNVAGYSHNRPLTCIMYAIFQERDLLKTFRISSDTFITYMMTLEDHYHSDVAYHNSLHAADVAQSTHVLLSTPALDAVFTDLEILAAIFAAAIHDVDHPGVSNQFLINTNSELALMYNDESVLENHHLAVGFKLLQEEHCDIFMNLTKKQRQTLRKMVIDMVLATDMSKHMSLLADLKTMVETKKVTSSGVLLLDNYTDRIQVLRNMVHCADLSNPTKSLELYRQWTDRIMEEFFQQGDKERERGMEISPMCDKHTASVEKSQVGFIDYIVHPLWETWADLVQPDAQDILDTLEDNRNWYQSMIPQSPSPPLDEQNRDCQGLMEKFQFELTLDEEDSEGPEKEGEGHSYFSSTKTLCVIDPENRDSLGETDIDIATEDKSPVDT
How it was run: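 The readout is membrane depolarisation from a cAMP-sensing CNG channel, detected with a potential dye at ex 535/em 590. Cells were HEK293-derived (endogenous PDE-IV) at 1000 cells/well, titrated up to 22.9 uM final.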

[8] = target: Guanine nucleotide-binding protein G(i) subunit alpha-1 (Homo sapiens) (UniProt P63096); test: qHTS Assay for Inhibitors of RGS12 GoLoco Motif Activity (Green Fluorophore) (AID 879);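 further: 0% = labeled peptide with Gαi1 and full inhibition = labeled peptide alone without protein; negative values mean loss of peptide binding seen as reduced polarization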
How it was run: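 Fluorescence polarization assay: 50 nM Gαi1 with 10 nM FITC-labeled RGS12 GoLoco peptide in 10 mM Tris pH 7.5, 150 mM NaCl, 0.1 mM GDP, 0.05% NP40, 10 min at room temperature with compound.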

[9] = target: Cytochrome P450 2C9 (Homo sapiens) (UniProt P11712); test: qHTS Assay for Inhibitors and Substrates of Cytochrome P450 2C9 (AID 883); further: on the % scale 0 is the no-effect control and ±100 the full control effect; nearly all actives have a fitted effect of over 60% in size
Chain of Cytochrome P450 2C9 (Homo sapiens) (P11712 whole entry, looked up): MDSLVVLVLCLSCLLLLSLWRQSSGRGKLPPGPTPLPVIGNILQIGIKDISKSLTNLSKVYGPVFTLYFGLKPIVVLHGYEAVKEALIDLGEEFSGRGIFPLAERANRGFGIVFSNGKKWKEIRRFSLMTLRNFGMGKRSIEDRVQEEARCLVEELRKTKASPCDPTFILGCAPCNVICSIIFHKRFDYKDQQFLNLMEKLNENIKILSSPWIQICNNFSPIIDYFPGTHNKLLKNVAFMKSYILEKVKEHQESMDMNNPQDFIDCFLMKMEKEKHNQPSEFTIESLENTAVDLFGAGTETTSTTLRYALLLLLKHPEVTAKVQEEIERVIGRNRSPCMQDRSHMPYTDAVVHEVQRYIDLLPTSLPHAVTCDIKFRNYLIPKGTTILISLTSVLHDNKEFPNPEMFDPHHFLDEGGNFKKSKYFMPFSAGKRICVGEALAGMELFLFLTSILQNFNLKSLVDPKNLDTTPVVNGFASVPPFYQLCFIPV
How it was run: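 Inhibition of CYP2C9 is scored as loss of luminescence, with 57uM sulphaphenazole defining 100% inhibition. Substrate Luciferin-H is used at 100uM, equal to its KM; enzyme at 10nM in 25mM KPO4, 60 min at 37C with NADPH regeneration.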

[10] = target: Cytochrome P450 3A4 (Homo sapiens) (UniProt P08684); test: qHTS Assay for Activators of Cytochrome P450 3A4 (AID 885); further: nearly all actives have a fitted effect of over 65% in size
Chain of Cytochrome P450 3A4 (Homo sapiens) (P08684 whole entry, looked up): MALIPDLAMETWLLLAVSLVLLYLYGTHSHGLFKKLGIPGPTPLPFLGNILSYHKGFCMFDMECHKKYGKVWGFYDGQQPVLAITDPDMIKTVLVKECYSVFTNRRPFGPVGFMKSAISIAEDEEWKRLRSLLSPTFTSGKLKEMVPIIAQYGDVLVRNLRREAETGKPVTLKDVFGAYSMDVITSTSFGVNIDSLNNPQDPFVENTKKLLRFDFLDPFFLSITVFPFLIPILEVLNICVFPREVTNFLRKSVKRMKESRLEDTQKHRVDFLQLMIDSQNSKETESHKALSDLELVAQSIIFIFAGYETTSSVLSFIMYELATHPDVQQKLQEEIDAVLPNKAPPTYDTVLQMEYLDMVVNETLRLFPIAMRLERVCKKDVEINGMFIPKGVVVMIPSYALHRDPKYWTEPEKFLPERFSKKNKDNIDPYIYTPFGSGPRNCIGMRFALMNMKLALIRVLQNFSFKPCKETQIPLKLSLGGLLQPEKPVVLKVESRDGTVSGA
How it was run: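 Steps: enzyme/substrate mix dispensed; compound added, 10 min RT; NADPH regeneration solution added, 60 min RT; luciferin detection buffer stops reaction; 20 min later luminescence measured.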

[11] = target: Cytochrome P450 2D6 (Homo sapiens) (UniProt P10635); test: qHTS Assay for Inhibitors and Substrates of Cytochrome P450 2D6 (AID 891); further: potency means the concentration at half of the fitted maximal effect; nearly all actives have a fitted effect of over 60% in size
Chain of Cytochrome P450 2D6 (Homo sapiens) (P10635 whole entry, looked up): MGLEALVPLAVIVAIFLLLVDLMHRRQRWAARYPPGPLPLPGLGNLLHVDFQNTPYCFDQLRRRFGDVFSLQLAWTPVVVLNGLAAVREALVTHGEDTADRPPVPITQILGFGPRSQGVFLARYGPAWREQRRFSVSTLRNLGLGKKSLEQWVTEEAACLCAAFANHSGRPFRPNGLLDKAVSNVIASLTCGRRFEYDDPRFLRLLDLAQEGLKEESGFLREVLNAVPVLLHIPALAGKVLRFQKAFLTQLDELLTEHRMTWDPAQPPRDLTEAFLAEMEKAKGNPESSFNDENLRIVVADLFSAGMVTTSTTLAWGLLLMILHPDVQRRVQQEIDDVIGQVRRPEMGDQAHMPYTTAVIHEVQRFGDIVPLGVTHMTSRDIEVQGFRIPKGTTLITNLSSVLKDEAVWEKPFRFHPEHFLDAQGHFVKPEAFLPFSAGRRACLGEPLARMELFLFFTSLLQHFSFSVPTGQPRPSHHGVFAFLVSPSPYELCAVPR
How it was run: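 Human CYP2D6 (5 nM) with 30 uM Luciferin-ME EGE (at Km) in 100 mM KPO4, compound preincubated 10 min, then NADPH regeneration system for 60 min at room temperature. Luciferin read by luminescence; normalized to 1.43 uM quinidine.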

[12] = qHTS Assay for Identification of Small Molecule Agonists for Hypoxia Response Element Signaling Pathway (AID 914; active means well fitted activation curve with a large enough effect in the signal ratio, with a control signal flat, not every such curve was filed as active; the % refers to the signal ratio; further: % of control where 0% means no effect); settings: ME-180 (cervical carcinoma) HRE-bla reporter, beta-lactamase ratio, CoCl2, 17 h; activation: active compounds read high
How it was run: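 Reporter activity (beta-lactamase, CCF4 460nm/530nm ratio) in HRE-bla ME-180 cells is recorded after 17 h compound exposure with EC50 CoCl2 at 37 degrees Celsius. AC50 values come from titration data.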

[13] = qHTS Assay for Identification of Small Molecule Agonists for Thrombopoietin (TPO) Signaling Pathway (AID 917); further: on the % scale 0 is the no-effect control and ±100 the full control effect
How it was run: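 Activators of TPO signaling were sought in murine Ba/F3 cells transfected with the human receptor, using a luciferase gene driven by the Glycoprotein IIb promoter; 24-hr compound exposure at 37 C alongside 26 pM TPO, in IL-3-free medium.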

[14] = target: Muscarinic acetylcholine receptor M1 (Rattus norvegicus) (UniProt P08482); test: qHTS Assay for Antagonists of Acetylcholine Muscarinic M1 Receptor: Kinetic Measurement of Intracellular Calcium Response (AID 943); further: potency means the concentration at half of the fitted maximal effect; nearly all actives have a fitted effect of over 75% in size
Chain of Muscarinic acetylcholine receptor M1 (Rattus norvegicus) (P08482 whole entry, looked up): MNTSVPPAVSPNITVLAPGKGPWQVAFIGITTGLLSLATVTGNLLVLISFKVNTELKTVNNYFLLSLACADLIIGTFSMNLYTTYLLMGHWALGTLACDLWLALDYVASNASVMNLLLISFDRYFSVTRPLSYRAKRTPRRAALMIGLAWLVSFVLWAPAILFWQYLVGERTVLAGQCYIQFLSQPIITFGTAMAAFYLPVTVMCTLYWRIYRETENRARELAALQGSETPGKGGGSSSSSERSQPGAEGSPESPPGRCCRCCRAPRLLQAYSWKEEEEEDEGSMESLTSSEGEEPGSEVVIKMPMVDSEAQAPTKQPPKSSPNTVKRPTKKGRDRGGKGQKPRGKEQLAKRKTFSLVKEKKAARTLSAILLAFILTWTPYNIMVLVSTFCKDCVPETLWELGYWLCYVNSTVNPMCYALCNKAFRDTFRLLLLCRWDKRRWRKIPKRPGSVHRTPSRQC
How it was run: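 Rat M1-CHO cells, 2000/well, overnight → Fluo-4 no-wash dye with probenecid, 1 h 37C → compound 10 min, room temp → basal read 6 s → carbachol EC80 (100 nM) → 4 min kinetic read; peak/basal.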

[15] = target: Pyruvate kinase (Leishmania mexicana) (UniProt Q27686); test: qHTS Validation Assay for Inhibitors of Leishmania Mexicana Pyruvate Kinase (AID 945);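 further: 0% = DMSO only neutral control wells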
Chain of Pyruvate kinase (Leishmania mexicana) (Q27686 2-499 E452W): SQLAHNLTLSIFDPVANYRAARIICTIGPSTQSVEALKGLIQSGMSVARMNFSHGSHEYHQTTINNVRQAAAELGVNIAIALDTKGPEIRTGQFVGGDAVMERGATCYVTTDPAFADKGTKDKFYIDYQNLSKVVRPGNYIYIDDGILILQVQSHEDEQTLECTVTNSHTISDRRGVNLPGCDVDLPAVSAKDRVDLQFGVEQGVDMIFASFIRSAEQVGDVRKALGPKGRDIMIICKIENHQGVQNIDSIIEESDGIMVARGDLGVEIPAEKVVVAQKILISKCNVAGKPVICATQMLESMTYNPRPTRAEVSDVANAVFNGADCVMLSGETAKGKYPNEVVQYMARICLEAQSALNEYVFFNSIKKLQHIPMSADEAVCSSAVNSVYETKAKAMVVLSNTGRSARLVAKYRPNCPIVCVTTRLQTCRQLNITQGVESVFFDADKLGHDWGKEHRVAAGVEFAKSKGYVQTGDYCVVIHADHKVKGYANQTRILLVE
How it was run: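 Mutant LmPYK (E451W), 0.2 nM, plus 0.5 mM PEP and 0.1 mM ADP in 50 mM imidazole pH 7.2 containing 0.01% Tween 20 and 0.05% BSA. Incubated 1 h at room temperature; luminescence via PKLight, normalized to DMSO.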

[16] = target: Pyruvate kinase PKM (Homo sapiens) (UniProt P14618); test: qHTS Assay for Activators of Human Muscle Pyruvate Kinase (AID 954; active means well fitted curve in the direction sought with a large enough effect, not every such curve was filed as active;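 further: 0% = uninhibited enzyme and -100% = no enzyme or full thiadiazolimine inhibition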)
Chain of Pyruvate kinase PKM (Homo sapiens) (P14618 whole entry, looked up): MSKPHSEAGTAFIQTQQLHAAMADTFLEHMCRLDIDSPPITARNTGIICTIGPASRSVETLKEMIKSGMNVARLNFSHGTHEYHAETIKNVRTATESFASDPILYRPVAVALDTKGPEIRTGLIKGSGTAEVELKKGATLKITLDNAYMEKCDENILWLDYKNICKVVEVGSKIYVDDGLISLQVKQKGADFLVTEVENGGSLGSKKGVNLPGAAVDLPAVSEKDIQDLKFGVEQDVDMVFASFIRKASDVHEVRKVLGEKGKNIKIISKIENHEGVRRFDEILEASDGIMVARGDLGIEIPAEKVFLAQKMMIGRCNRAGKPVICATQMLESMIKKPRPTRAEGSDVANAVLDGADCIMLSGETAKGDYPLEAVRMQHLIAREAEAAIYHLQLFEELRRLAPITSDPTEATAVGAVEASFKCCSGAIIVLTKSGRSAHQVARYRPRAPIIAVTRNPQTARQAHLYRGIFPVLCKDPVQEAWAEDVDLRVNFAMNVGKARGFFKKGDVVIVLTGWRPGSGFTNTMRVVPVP
How it was run: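 Reaction: 0.1 nM purified PKM2 with 0.5 mM phosphoenolpyruvate and 0.1 mM ADP, room temperature, 1 h. Readout: luciferase-based ATP luminescence after stop reagent. Activators judged against a 0.3 nM enzyme column.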

[17] = target: Alpha-galactosidase A (Homo sapiens) (UniProt P06280); test: Counterscreen for Glucocerebrosidase Inhibitors: qHTS Assay for Human alpha-Galactosidase at pH 4.5 (AID 992); further: 0% is about no effect
How it was run: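 Concentration-response curves (0.7 nM to 77 uM final) were modeled with the Hill equation to give AC50. Reactions: 2 nM enzyme, 80 uM fluorogenic alpha-galactoside, pH 4.5 citric acid buffer, 20 min, room temperature.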

[18] = target: alpha-glucosidase (Oryza sativa, rice) (UniProt Q653V4); test: Counterscreen for Glucocerebrosidase Inhibitors: qHTS Assay for Rice alpha-Glucosidase at pH 5.0 (AID 997);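 further: 0% = full activity with enzyme and -100% = basal without enzyme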
How it was run: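 Rice alpha-glucosidase (4 nM final) with 400 uM 4-methylumbelliferyl-alpha-D-glucopyranoside in citrate buffer pH 5.0, 20 min at room temperature, stopped at pH 10; fluorescence 365/440 nm, compounds 0.7 nM–77 uM, AC50 from Hill fits.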

CCCCN1CCC(COC(=O)c2cc(Cl)c(N)c3c2OCCO3)CC1
inactive: activity change, negative = inhibition [1] -2.87% [at 38 µM] | outcome [3] | Potency [4] > 46 µM | Potency [5] > 46 µM | Potency [6] | Potency [7] | Potency [8] | Potency [9] | outcome [10] | activation [12] 7.22% | outcome [13] | outcome [15] | outcome [16] | outcome [17] | outcome [18]
active: Potency [2] 12.6 µM | Potency [11] 1.26 µM | Potency [14] 5.62 µM
